High-throughput results: PubChem, National Center for Advancing Translational Sciences (NCATS)
The full list was thinned out, with hits kept by preference.
PI5P4Ka inh: qHTS for Inhibitors of phosphatidylinositol 5-phosphate 4-kinase (PI5P4K); actives 1.2% (n = 330,000); max response, %; PI5P4Kalpha enzyme, ADP-Glo luminescence, 60 min; hits give low values; Phosphatidylinositol 5-phosphate 4-kinase type-2 alpha (Homo sapiens), P48426; active = max response of -50% or lower; inconclusive = between -30% and -50%; inactive = -30% or higher; also: value at the top dose of about 77 µM
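Reactions run in 0.038 M HEPES pH 7.4, 0.28 mM EGTA, 0.1% CHAPS and 5% DMSO, with PI5P4Kalpha, substrate, compound and 5 microM ATP final, one hour at room temperature. Readout is ADP-Glo luminescence.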
Tb PGK inh: qHTS Assay to Find Inhibitors of Phosphoglycerate Kinase | Potency, µM (highest dose often 57.5 µM), without a hit: top-dose activity change, negative = inhibition, actives largely listed as inhibitors | PGK/GAPDH coupled, Kinase-Glo luminescence, 60 min | actives 0.043% (n = 380,000) | AID 602233, 2012; also: potency is read from the fitted curve at half-maximal effect; nearly all actives have a fitted effect of over 60% in size
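Luminescent ATP detection (Kinase-Glo Plus) follows a 60-minute room-temperature incubation, with wells lacking PGK as controls. Buffer: 100 mM TEA (pH 7.6), 5 mM MgCl2, 0.01% Tween-20. Coupling enzyme GAPDH (100 nM final) supplies unstable 1,3-BPG in-well.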
PI4K2A block: qHTS for small molecular inhibitors of PI4K2A. purified PI4K2A, ADP-Glo luminescence, 1 h; hits give low values. Phosphatidylinositol 4-kinase type 2-alpha (Homo sapiens), Q9BTU6. activity change, negative = inhibition, % at 76.9 µM. actives 0.13% (n = 420,000); in the data active = activity change below about -50%; inconclusive = mostly about -30% to -49%;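 also: -100% = wells without enzyme as full effect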
Target sequence (Q9BTU6 whole entry, looked up): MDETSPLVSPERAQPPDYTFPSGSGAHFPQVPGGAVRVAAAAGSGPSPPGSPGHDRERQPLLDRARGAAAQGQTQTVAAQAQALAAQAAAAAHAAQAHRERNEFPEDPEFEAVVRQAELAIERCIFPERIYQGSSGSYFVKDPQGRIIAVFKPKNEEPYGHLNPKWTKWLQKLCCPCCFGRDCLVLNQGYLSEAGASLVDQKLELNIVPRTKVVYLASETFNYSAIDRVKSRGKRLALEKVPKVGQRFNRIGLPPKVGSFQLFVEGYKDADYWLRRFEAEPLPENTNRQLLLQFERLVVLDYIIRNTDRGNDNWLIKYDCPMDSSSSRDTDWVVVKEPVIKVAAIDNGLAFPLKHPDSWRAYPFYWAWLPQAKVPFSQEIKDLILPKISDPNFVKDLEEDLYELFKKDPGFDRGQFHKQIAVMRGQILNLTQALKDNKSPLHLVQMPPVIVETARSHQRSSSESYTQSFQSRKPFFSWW
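Compounds are screened against recombinant PI4K2A using PI as substrate and ATP, the latter dispensed at 300 microM. Reactions run one hour at ambient temperature before ADP-Glo detection; full inhibition defined by wells lacking enzyme.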
Tb PFK block: qHTS Assay to Find Inhibitors of T. brucei phosphofructokinase. ATP-dependent 6-phosphofructokinase (Trypanosoma brucei brucei), O15648. T. brucei PFK, ADP-Glo luminescence. Potency, µM (series often up to 57.5 µM), inactives show top-dose activity, negative = inhibition, usual class: inhibitors. actives 0.17% (n = 330,000). AID 485367, 2010;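 also: potency is read from the fitted curve at half-maximal effect; 0% = uninhibited 1x PFK enzyme wells and -100% = no-enzyme wells; nearly all actives have a fitted effect of over 60% in size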
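In TEA buffer at pH 8.0 with 5 mM MgCl2, enzyme (1.25 nM) converted F6P (0.5 mM) and ATP (0.1 mM) for 45 min at room temperature. ADP product was read by luciferase luminescence.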
Pin1 inh: qHTS Assay to Find Inhibitors of Pin1; actives 0.009% (n = 390,000); AID 504891, 2011; Potency, µM (doses to about 115 µM), without a hit: at the top dose activity, negative = inhibition, hits mostly inhibitors; Pin1 FP peptide displacement, HiFluor488, 10 min; active = well fitted inhibition curve with a large enough effect in the polarisation, with a control signal flat, not every such curve was filed as active; inconclusive = small, poorly fitted or top-dose-only effect, or effect the other way, or a change in a side signal; inactive = no such curve, though single readings can be large or run the other way; the % refers to the polarisation; also: potency is read from the fitted curve at half-maximal effect
Target sequence (Q13526 whole entry, looked up): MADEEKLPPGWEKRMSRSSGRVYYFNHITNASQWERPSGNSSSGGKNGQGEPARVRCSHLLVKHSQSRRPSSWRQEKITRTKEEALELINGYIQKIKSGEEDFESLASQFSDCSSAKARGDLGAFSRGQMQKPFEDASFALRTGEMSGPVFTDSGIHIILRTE
ADP-Glo counter: qHTS for Inhibitors of PI5P4K: ADP-Glo counter assay. 1,100 tested, under 10 active. shares compounds with PI5P4Ka inh. Potency, µM (top dose mostly 76.9 µM), for inactives: at the highest dose activity change, negative = inhibition, hits mostly inhibitors. AID 743285, 2014. ADP-Glo detection counter-screen, luciferase luminescence, no enzyme
Numbers without * were called inactive; i = inactive; ? = inconclusive; / = no result given. Unless noted, calls follow the shape of the dose curve; as a rule, active = well fitted curve in the direction sought with a large enough effect; inconclusive = small, poorly fitted or top-dose-only effect, or another doubt; inactive = no such curve, though single readings can be large; an effect the other way counts as inactive or inconclusive. Unless noted, % is scaled to controls: 0 for no effect and ±100 for the full control effect.

SMILES | PI5P4Ka inh | Tb PGK inh | PI4K2A block | Tb PFK block | Pin1 inh | ADP-Glo counter
CC1=Nc2ccc(C)cc2/C1=C/c1c(N)n2oc(C)cc2nc1=O | -3 | -10% | 0 | -3% | ? | /
O=c1[nH]c2cc3c(cc2cc1CN(Cc1ccccc1)Cc1nnnn1Cc1ccco1)OCCO3 | -54* | 2% | -10 | -29% | 8% | 10%
Cc1ccc(S(=O)(=O)N(C(=O)c2ccco2)c2cc3sc(=O)oc3c3ccccc23)cc1 | -56* | -9% | -13 | -19% | -3% | -1%
O=Cc1cccc(Oc2ncccn2)c1 | 2 | 1% | 4 | 1% | 0% | /
Cc1nc(C2CCCCC2)c(-c2ccc(S(N)(=O)=O)c(F)c2)o1 | / | / | -4 | / | / | /
CN(C)c1ccc(C=C2SC(=S)NC2=O)cc1 | -14 | -14% | 1 | / | ? | /
COc1ccc(C2Nc3ccccc3C(=O)N2Cc2ccccn2)cc1COc1ccc(NC(C)=O)cc1 (stereo not drawn) | / | / | / | / | 1% | /
CCCCN(C(=O)c1cc(Cl)nc2ccccc12)c1c(N)n(CCCC)c(=O)[nH]c1=O | 4 | 4% | -1 | 19% | 5% | /
COc1ccc(C(=O)N2CCC2(C)C(=O)O)cc1F (stereo not drawn) | ? | / | 9 | / | / | 2%
COc1ccccc1NC(=O)c1cccc(S(=O)(=O)N2CCOCC2)c1 | 4 | i | 6 | -2% | 6% | /
O=C1c2ccccc2C(=O)N1c1ncccc1O | / | / | / | / | -12% | /
Cc1cccc(C2Nc3ccccc3C(=O)N2c2ccc(F)cc2)n1 (stereo not drawn) | 1 | -3% | -10 | -4% | -9% | 2%
O=C1CCc2cc(S(=O)(=O)Nc3cccnc3)ccc2N1 | / | / | / | / | -4% | /
CC(C)(C)c1ccc(NC(=O)C2=CC=CN3CCS(=O)(=O)N=C23)cc1 | 4 | -8% | -5 | 1% | -8% | 3%
CN(c1ccc(-c2csc(NC(=O)CCCc3nc4ccccc4c(=O)[nH]3)n2)cc1)S(C)(=O)=O | -56* | -1% | 1 | / | / | -9%
CC(=O)Nc1cc(NC(C)=O)cc(C(=O)N2CCCC3CCCCC32)c1 (stereo not drawn) | -65* | -7% | -3 | ? | ? | 0%
O=c1oc2cc(OCc3c(F)cccc3Cl)ccc2cc1-c1ccccn1 | -1 | 2% | -7 | 1% | -3% | /
O=C(Nc1ccc2nc(-c3ccco3)c(-c3ccco3)nc2c1)N1CCN(c2ccccn2)CC1 | -91* | -8% | ? | ? | / | 0%
CNC(=O)c1cnn(-c2nc(N)c3ncn([C@@H]4O[C@H](CO)[C@@H](O)[C@H]4O)c3n2)c1 | / | / | 2 | / | / | /
N=c1oc2ccc3ccccc3c2cc1C(N)=S | -60* | 1% | -2 | -1% | -7% | -1%
O=C(O)CC1Sc2ccccc2NC1=O (stereo not drawn) | -7 | -3% | 0 | 2% | -1% | /
O=C(Nc1nnc(SCc2ccc(Cl)cc2)s1)c1ccco1 | -57* | -2% | -10 | 1% | 15% | 4%
COc1ccc(C(C(=O)N(C)C2CCCC2)N(Cc2ccc(F)cc2)C(=O)c2cc(C)[nH]n2)cc1OC (stereo not drawn) | / | / | 3 | / | / | /
NC(=O)c1ccsc1NC(=O)COC(=O)c1ccncc1 | -22 | -4% | 21 | -7% | 1% | /
C/C(=N/NC(N)=S)c1cc2ccc(O)cc2oc1=O | ? | ? | 0 | -15% | ? | /
SMILES | PI5P4Ka inh | Tb PGK inh | PI4K2A block | Tb PFK block | Pin1 inh | ADP-Glo counter
COC(=O)[C@]12C[C@H](CC(=O)NCCCN3CCCC3=O)C(=O)N(Cc3cccc4ccccc34)C1=C[C@H](C(C)(C)C)O[C@@H]2C | / | / | -2 | / | / | /
COc1cccc(CNC(=O)CN2c3cccc4cccc(c34)S2(=O)=O)c1 | -65* | -16% | -10 | ? | ? | -7%
O=C(/C=C/c1ccco1)N1CCN(c2ncccn2)CC1 | 2 | -5% | -1 | -13% | 6% | /
CCOC(=O)Cc1csc(NC(=O)Cc2cccs2)n1 | -58* | -4% | -3 | ? | 9% | 0%
COc1cc(NC(=O)C(OC(=O)CNC(=O)c2ccccc2)c2ccccc2)cc(OC)c1 (stereo not drawn) | / | / | / | / | 6% | /
CC(=O)c1ccc(OCc2c(-c3ccccc3)nnn2CC(=O)NS(=O)(=O)c2ccccc2C)cc1 | -51* | / | -4 | / | / | -4%
COc1ccc(CNC(=O)CCCn2nc(C)c([N+](=O)[O-])c2C)cc1OC | ? | -4% | 1 | 1% | -6% | -4%
CCc1ccccc1N1CSC2=C(C#N)C(c3ccccc3F)CC(=O)N2C1 (stereo not drawn) | -60* | -8% | -3 | -22% | 1% | -8%
COCCCN1C(=O)[C@H](CC(=O)N2CCCCC2)[C@]2(C(=O)OC)CCCCC=C12 | / | / | 7 | / | / | /
Cc1c(Cl)cccc1NC(=O)Cn1nnc(C(=O)NCc2cccs2)c1N | ? | -9% | -2 | -3% | ? | -7%
CN1CCN(C(c2ccc(Br)cc2)c2cc(Cl)c3cccnc3c2O)CC1 (stereo not drawn) | -84* | i | 10 | -8% | 4% | -7%
CC(=O)c1ccc(S(=O)(=O)Nc2cccc(-n3cnnn3)c2)cc1 | -67* | ? | -18 | -17% | -16% | -7%
NS(=O)(=O)c1ccc(NNC(=O)c2ccccc2)cc1 | 8 | 5% | 5 | -18% | 1% | /
COc1ccc(S(=O)(=O)N2CCN(C(=O)C3COc4ccccc4O3)CC2)cc1 (stereo not drawn) | -74* | ? | -8 | 27µM* | ? | 4%
CCOC(=O)c1ccc(OCCN2C[C@H](O)[C@@H](O)[C@H](O)[C@H]2CO)cc1 | / | / | -4 | / | / | /
Cc1ccc(C(=O)COC(=O)c2ccc(Cl)c(N)c2)s1 | -5 | -8% | -2 | 7% | 25% | /
O=c1[nH]c(/C=C/c2ccccc2F)nc2ccccc12 | 2 | -8% | -2 | 0% | 109% | /
CCn1c(SCC(=O)NC(=O)NCc2ccco2)nc2sc(C)c(C)c2c1=O | -51* | 0% | -11 | ? | ? | 1%
Cc1cc(NC(=O)CSc2cn(CCNC(=O)c3ccccc3)c3ccccc23)no1 | -76* | 7.1µM* | -15 | 1% | ? | 0%
Cc1cc(C(=O)OCC(=O)Nc2cc(S(=O)(=O)N3CCOCC3)ccc2Cl)c(C)o1 | 5 | 2% | -2 | -3% | ? | 1%
CCN(CC)C(=O)c1[nH]cnc1C(=O)Nc1ccc(OC)cc1 | 0 | -7% | -8 | -3% | -7% | -8%
CC1CCCC(C)N1C(=O)COC(=O)CNC(=O)c1ccccc1 (stereo not drawn) | -4 | i | 2 | 8% | -28% | -1%
